In all, about 370,000 compounds went through this assay and about 2,800 (0.76%) were called active. Cut-off read from the data, not from the text of the source: active = inhibition above about 21%; inactive = the rest. What follows is part of a selection rich in actives, with near analogues and random picks from the rest.
The molecules below were run against E3 ubiquitin-protein ligase UHRF1 (Homo sapiens) (UniProt Q96T88) (assay: blockers of UHRF1 binding to methyl-oligo – biochemical, TR-FRET, human UHRF1, single concentration, counter-screen for MBD2 inhibitor project, primary screen (AID 687016;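 note: UHRF1 SRA domain binding a hemimethylated CpG hairpin DNA probe; 0% = median of test compound wells and 100% = reference inhibitor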)). Settings: UHRF1 binding to methylated oligo, at 4.4 µM, stronger effect = higher value.
Chain of E3 ubiquitin-protein ligase UHRF1 (Homo sapiens) (Q96T88 whole entry, looked up, the tested form may be a part): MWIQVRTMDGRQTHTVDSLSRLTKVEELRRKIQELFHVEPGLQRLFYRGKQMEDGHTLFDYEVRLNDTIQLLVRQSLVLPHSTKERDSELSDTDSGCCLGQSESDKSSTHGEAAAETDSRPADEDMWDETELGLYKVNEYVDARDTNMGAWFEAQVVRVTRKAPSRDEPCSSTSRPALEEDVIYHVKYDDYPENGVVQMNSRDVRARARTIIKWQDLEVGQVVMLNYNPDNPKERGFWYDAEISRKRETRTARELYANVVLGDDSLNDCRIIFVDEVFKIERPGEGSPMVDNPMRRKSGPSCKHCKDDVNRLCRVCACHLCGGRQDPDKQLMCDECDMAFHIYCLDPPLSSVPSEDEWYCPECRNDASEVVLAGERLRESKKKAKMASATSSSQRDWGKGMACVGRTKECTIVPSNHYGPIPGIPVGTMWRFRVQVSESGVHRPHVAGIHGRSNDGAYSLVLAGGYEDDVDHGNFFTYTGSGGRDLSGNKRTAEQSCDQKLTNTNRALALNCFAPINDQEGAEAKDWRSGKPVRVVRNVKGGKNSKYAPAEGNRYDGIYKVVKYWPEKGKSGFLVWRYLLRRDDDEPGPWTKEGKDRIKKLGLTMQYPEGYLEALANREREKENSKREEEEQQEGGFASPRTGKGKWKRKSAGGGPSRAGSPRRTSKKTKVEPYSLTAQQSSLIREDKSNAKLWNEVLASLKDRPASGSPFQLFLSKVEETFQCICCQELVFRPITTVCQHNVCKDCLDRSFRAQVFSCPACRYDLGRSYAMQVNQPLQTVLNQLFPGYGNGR

Row | SMILES | inhibition
1 | Cc1cc(C)cc(NC(=O)N2CCC(N(C)CCC(C)C)CC2)c1 | 0.51% (inactive)
2 | Cc1ccc(NC(=O)C2CCCN(S(=O)(=O)c3c(C)noc3C)C2)c(C)c1 (stereo not given) | -1.46% (inactive)
3 | Cc1ccccc1NC(=O)Cn1c(=O)n(CC2CCCO2)c(=O)c2ccccc21 (stereo not given) | -0.24% (inactive)
4 | COc1ccc(CC(=O)Nc2ccc(-c3nnc(-c4ccc(C)cc4)o3)cc2)cc1 | 22.5% (active)
5 | CCCn1c(NC(=O)C23CC4CC(CC(O)(C4)C2)C3)nc2ccccc21 | 21% (active)
6 | CCOC(=O)C1CCN(C(=O)C(C)(C)NC(=O)Nc2ccccc2Cl)CC1 | 0.18% (inactive)
7 | CN(C)Cc1cn(-c2ccc(-c3noc4c3C(=O)N(CC(=O)N3CCOCC3)CC4)cc2)nn1 | 2.67% (inactive)
8 | CCCC(C(=O)OCCN(CC)CC)(c1ccccc1)c1ccccc1 | 0% (inactive)
9 | COc1ccc2c(C(C)c3ccc(N)cc3)cn(C)c2c1 (stereo not given) | 3.85% (inactive)
10 | CCC(=O)c1c(CC)c2n3c1=CC[C@H]3CC(Br)C=2 (stereo not given in full) | 1.95% (inactive)
11 | FC(F)(F)c1cccc(NC(=S)OC2CCC23CCC(c2ccccc2)CC3)c1 (stereo not given) | -1.02% (inactive)
12 | COc1ccc(-n2c(SCC(=O)Nc3ccc(C)c(Cl)c3)nc3ccccc3c2=O)cc1 | 0.63% (inactive)
13 | CC1CN(CCOc2ccccc2[N+](=O)[O-])CC(C)O1 (stereo not given) | 0.96% (inactive)
14 | C#CCCN([C@H](C(=O)OC)C(C)C)S(=O)(=O)c1ccc(F)cc1Br | -0.78% (inactive)
15 | COC(CNC(=O)[C@H](Cc1ccccc1)NC1(C(=O)NC2CCCCC2)CCCCC1)OC | -1.65% (inactive)
16 | Nn1c(SCC(=O)Nc2ccc(S(N)(=O)=O)cc2)nnc1-c1n[nH]c2c1CCC2 | 0.51% (inactive)
17 | COC(=O)c1ccc(NC(=S)NN2CCOCC2)cc1 | -1.42% (inactive)
18 | O=C(CNC(=O)c1ccccc1F)OCC(=O)c1c[nH]c2ccccc12 | -1.49% (inactive)
19 | CCOc1cc(N2CCOCC2)c(OCC)cc1NC(=O)c1cc(C)nc2ccccc12 | 23.5% (active)
20 | CCN(CCO)C(=S)Nc1cc(C(=O)OC)ccc1C(=O)OC | 2.08% (inactive)
21 | Cc1cc(C(=O)NNC(=O)c2cccc(S(=O)(=O)N3CCOCC3)c2)c2ccccc2n1 | -0.61% (inactive)
22 | CCN(CC(=O)Nc1ccc(NC(C)=O)cc1)C(=O)C1CC(=O)N(c2ccc3c(c2)OCCO3)C1 (stereo not given) | 1.89% (inactive)
23 | CCCCNS(=O)(=O)c1ccc(S(=O)(=O)n2cnc3ccccc32)cc1 | 20.7% (active)
24 | Cc1ccc(Cc2cnc(N)s2)o1 | 53.9% (active)
25 | CCCCOCCCNC(=O)C[C@H]1C[C@@]2(C(=O)OC)C(=C[C@H](C(C)(C)C)O[C@@H]2C)N(CCc2ccc(OC)c(OC)c2)C1=O | -0.73% (inactive)
26 | CSc1ccc(C=Nn2c(-c3ccc(F)cc3)n[nH]c2=S)cc1 | -0.35% (inactive)
27 | CCOC(=O)c1ccc2[nH]c(C)c(CN3CCN(C)CC3)c(=O)c2c1 | -2.6% (inactive)
28 | CN(C)[C@@H]1C(=O)C(C(N)=O)=C(O)[C@@]2(O)C(=O)C3=C(O)c4c(O)ccc(Cl)c4[C@@H](O)[C@H]3C[C@@H]12 | 35.1% (active)

Row | SMILES | inhibition
29 | COc1cccc(CSc2nnc(-c3cccnc3)n2Cc2ccccc2)c1 | -0.03% (inactive)
30 | O=C(CSc1nnc(-c2ccccn2)n1-c1ccc(Cl)cc1)Nc1ccccc1-c1ccccc1 | -0.44% (inactive)
31 | O=C1CC(c2ccc3c(c2)OCO3)N=C2N(CC3CC3)C/C(=C/c3ccccc3)N12 (stereo not given) | -0.7% (inactive)
32 | COc1cccc(C(=O)NC(=O)Nc2nc(C)cc(C(F)(F)F)n2)c1 | 0.01% (inactive)
33 | Cn1nccc1/C=N\NC(=O)c1ccc(Cl)cc1 | 4.97% (inactive)
34 | COc1ccc2oc(C(=O)NCc3ccco3)c(C)c2c1 | -0.64% (inactive)
35 | CCC(CO)Nc1cccc2c1S(=O)(=O)N(Cc1cn(Cc3ccccc3C(F)(F)F)nn1)Cc1ccccc1O2 (stereo not given) | 2.09% (inactive)
36 | Oc1c(CN2CCOCC2)ccc(CN2CCOCC2)c1O | 25.4% (active)
37 | Cc1cc(C)cc(OCC(=O)NCc2cc(C)nc3ccccc23)c1 | 37.5% (active)
38 | CCCCNC(=O)C[C@@H]1C(=O)N(CCc2ccc(Cl)cc2)C2=CCCC[C@]21C(=O)OCC | -3.97% (inactive)
39 | COc1ccccc1C1=CC(=O)C[C@H](c2ccc(F)cc2)C1 | 1.8% (inactive)
40 | Cc1ccnc(SC2CC(=O)N(c3ccccc3)C2=O)n1 (stereo not given) | -0.14% (inactive)
41 | CCC(C(=O)OC)n1cnc2scc(-c3ccc(C)cc3)c2c1=O (stereo not given) | 0.64% (inactive)
42 | CC(C)(C)c1ccc(CSc2nnc(-c3cccs3)o2)cc1 | -2.34% (inactive)
43 | COc1ccc(Cl)cc1NC(=O)COC(=O)c1ccc(Br)o1 | 0.18% (inactive)
44 | Cc1ccc(C)c(NC(=O)CCS(=O)(=O)c2ccccc2)c1 | 5.41% (inactive)
45 | O=C(Nc1ccccc1)C1CCN(C(=O)c2ccc(Br)cc2)CC1 | -0.01% (inactive)
46 | O=C1OC(NC(=O)c2ccccc2)C(N2CCOCC2)=C1Cl (stereo not given) | 0.02% (inactive)
47 | COc1ccc(N2CCN(CCNS(=O)(=O)c3ccc(C(C)(C)C)cc3)CC2)cc1 | 0.26% (inactive)
48 | O=C(CSc1nc2ccccc2n1Cc1ccccc1Cl)N/N=C\c1c[nH]c2ccccc12 | -1.5% (inactive)
49 | COc1ccc(NS(=O)(=O)c2ccc(C)c(C(=O)NCC(c3cccs3)N3CCOCC3)c2)cc1 (stereo not given) | 3.98% (inactive)
50 | Nc1ccc2nc3c(=O)[nH]c(=S)[nH]c3nc2c1 | 29.6% (active)
51 | C=CCN(C)CC#Cc1ccccc1 | 1.63% (inactive)
52 | COc1ccc(NC(=O)C2(C)Cc3c(-c4cccc(NC(C)=O)c4)ccnc3O2)cc1OC (stereo not given) | 3.78% (inactive)
53 | COC(=O)C(C)Oc1ccc2c(-c3cccc([N+](=O)[O-])c3)cc(=O)oc2c1 (stereo not given) | -2.28% (inactive)
54 | Cc1cc(C)c(OCCN2CC(C)OC(C)C2)c(Br)c1 (stereo not given) | 22.5% (active)
55 | COC(=O)c1cccc(Cn2ccc3ccc(-c4ccc5ccn(C(=O)c6ccccc6C)c5c4)cc32)c1 | -1.17% (inactive)

Reference: PubChem BioAssay AID687016 (The Scripps Research Institute Molecular Screening Center, 2013)
